Measurements reported in PubChem BioAssay (NCI).
Compounds without any hit were thinned out: in the full panel of roughly 79,000, 15% have a hit. Activity calls are given as the source filed them. No stated cut-off is given here; in the data, active means growth inhibition above about 70%; inactive means the rest.

Columns and labels:
[1] = NCI Yeast Anticancer Drug Screen. Data for the rad50 strain (AID 155);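 further: 0% = growth of vehicle-only cultures of the same strain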; details: S. cerevisiae rad50 strain growth inhibition, stronger effect = higher value
Method in brief: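 Growth of the mutant yeast was measured after compound exposure and referenced to vehicle-treated cultures.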

[2] = NCI Yeast Anticancer Drug Screen. Data for the mec2-1 strain (AID 157); details: S. cerevisiae mec2-1 strain, stronger effect = higher value
Method in brief: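 Compounds were applied to mec2-1 yeast cells. Their growth was then compared with that of vehicle-treated cultures to give growth inhibition.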

[3] = NCI Yeast Anticancer Drug Screen. Data for the sgs1 mgt1 strain (AID 161);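 further: 0% = growth of cultures given vehicle only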; details: S. cerevisiae sgs1 mgt1 strain, stronger effect = higher value
Method in brief: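 Compounds are added to genetically altered yeast, and growth is compared with cultures given vehicle alone to give percent inhibition.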

[4] = NCI Yeast Anticancer Drug Screen. Data for the cln2 rad14 strain (AID 165);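 further: 0% = growth equal to vehicle treated cultures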; details: S. cerevisiae cln2 rad14 strain, stronger effect = higher value
Method in brief: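 Strain: cln2 rad14 yeast, altered in cell cycle control and DNA damage repair. Read-out: growth inhibition vs vehicle.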

[5] = NCI Yeast Anticancer Drug Screen. Data for the bub3 strain (AID 167); details: S. cerevisiae bub3 mutant strain, stronger effect = higher value
Method in brief: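 Whole-cell yeast assay. The mutant strain was incubated with compounds, and growth inhibition was determined by comparison with vehicle-treated cells.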

[6] = NCI Yeast Anticancer Drug Screen. Data for the mlh1 rad18 strain (AID 175); details: S. cerevisiae mlh1 rad18 strain growth inhibition, stronger effect = higher value
Method in brief: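 A repair-deficient yeast strain is exposed to test compound, and growth is scored relative to vehicle-treated controls.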

[7] = at 5.0 µM (retest, dose inferred, filed as 0.5)
[8] = at 50.0 µM (retest, dose inferred, filed as 5.0)

Measured: growth inhibition

CCOC(=O)C1C(O)=C(P(=O)(C2=C(O)C(C(=O)OCC)C(c3ccc(OC(C)=O)cc3)C(C(=O)O)C2=O)N(CCCl)CCCl)C(=O)C(C(=O)O)C1c1ccc(OC(C)=O)cc1 (stereo not given)
inactive: [1]; [7] 16% | [1]; at 50.0 µM 45.6% | [2]; [7] 1% | [3]; [7] 11% | [3]; at 50.0 µM 52% | [4]; [7] -5% | [4]; at 50.0 µM 66.2% | [5]; [7] -4% | [5]; at 50.0 µM 54.4% | [6]; [7] 20% | [6]; at 50.0 µM 61.2%
active: [1]; [8] 86% | [2]; [8] 85% | [2]; at 50.0 µM 71.8% | [3]; [8] 95% | [4]; [8] 73% | [5]; [8] 90% | [6]; [8] 92%

CCCCCCCCCCC(=O)O.[Pb]
inactive: [1]; [7] -14% | [1]; [8] 2% | [1]; at 50.0 µM 55.5% | [2]; [7] -10% | [2]; [8] 6% | [2]; at 50.0 µM 5.05% | [3]; [7] -7% | [3]; [8] 9% | [3]; at 50.0 µM 38.5% | [4]; [7] -2% | [4]; [8] -1% | [4]; at 50.0 µM 14.2% | [5]; [7] -1% | [5]; [8] -4% | [5]; at 50.0 µM -16.1% | [6]; [7] -5% | [6]; [8] -12% | [6]; at 50.0 µM 68.2%

O=P(O)(Oc1ccccc1)Oc1ccccc1.[Ag]
inactive: [1]; [7] 36% | [2]; [7] 37% | [6]; [7] 37%
active: [1]; [8] 71% | [1]; at 50.0 µM 92.2% | [2]; [8] 87% | [2]; at 50.0 µM 94% | [3]; [7] 99% | [3]; [8] 98% | [3]; at 50.0 µM 94% | [4]; [7] 70% | [4]; [8] 99% | [4]; at 50.0 µM 93% | [5]; [7] 100% | [5]; [8] 99% | [5]; at 50.0 µM 92.8% | [6]; [8] 86% | [6]; at 50.0 µM 92.3%

O=C(NCC1(O)N=C(c2ccc(F)cc2)c2ccsc2-n2cccc21)c1ccc(Cl)cc1Cl (stereo not given)
inactive: [1]; [7] 6% | [1]; [8] 63% | [2]; [7] -2% | [2]; [8] 44% | [3]; [7] -8% | [3]; [8] 63% | [4]; [7] 2% | [5]; [7] 9% | [5]; [8] 66% | [6]; [7] 6%
active: [1]; at 50.0 µM 96.7% | [2]; at 50.0 µM 95.5% | [3]; at 50.0 µM 97.2% | [4]; [8] 79% | [4]; at 50.0 µM 93.8% | [5]; at 50.0 µM 94.5% | [6]; [8] 77% | [6]; at 50.0 µM 94.9%

C=C1C(=O)O[C@@H]2C[C@@H](C)[C@@H]3C=CC(=O)[C@@]3(C)[C@@H](O)[C@H]12
inactive: [1]; [7] 16% | [1]; [8] 16% | [1]; at 50.0 µM 9.25% | [2]; [7] 2% | [2]; [8] 19% | [2]; at 50.0 µM 17.4% | [3]; [7] 3% | [3]; [8] 31% | [3]; at 50.0 µM 27.5% | [4]; [7] 11% | [4]; [8] 14% | [4]; at 50.0 µM 22.1% | [5]; [7] -18% | [5]; [8] 3% | [5]; at 50.0 µM 22.9% | [6]; [7] 11% | [6]; [8] 27% | [6]; at 50.0 µM 32.2%
